Among all 310,000 compounds or so, about 3,800 (1.2%) were called active.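 Rule for the calls: active = ratio B-score over 3 SD below the library mean, with starting fluorescence within 5 SD of its mean; inactive = the rest, inconclusive results apart.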 The entries come from a sample that favours actives as a whole.
Biological target: Potassium channel subfamily K member 9 (Homo sapiens) (UniProt Q9NPC2)
Assay: KCNK9 potassium channel inhibitors, primary screen, HEK293 cells, thallium flux (AID 488922);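 for B-score: negative B-score means less thallium flux so channel inhibition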
Settings: HEK293 KCNK9, FluxOR thallium flux fluorescence, at 10 µM; active compounds read low

Sequence of Potassium channel subfamily K member 9 (Homo sapiens) (Q9NPC2 whole entry, looked up): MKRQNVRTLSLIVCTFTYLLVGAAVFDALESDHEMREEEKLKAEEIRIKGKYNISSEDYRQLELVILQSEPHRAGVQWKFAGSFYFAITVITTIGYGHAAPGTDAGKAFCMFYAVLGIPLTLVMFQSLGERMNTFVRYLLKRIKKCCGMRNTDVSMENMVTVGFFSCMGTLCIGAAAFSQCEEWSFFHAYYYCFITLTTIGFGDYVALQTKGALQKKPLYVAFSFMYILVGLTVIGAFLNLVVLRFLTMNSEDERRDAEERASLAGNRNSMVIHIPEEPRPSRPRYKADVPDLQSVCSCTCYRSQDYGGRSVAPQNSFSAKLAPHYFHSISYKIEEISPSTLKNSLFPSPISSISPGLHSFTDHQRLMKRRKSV

| SMILES | B-score |
| --- | --- |
| O=C(COC(=O)c1cc2c(s1)CCCC2)NCc1ccccc1Cl | inactive |
| COc1cc(-c2nnc(Cn3cc(C(F)(F)F)ccc3=O)o2)cc(OC)c1OC | inactive |
| Cc1cccc2cc(CN(Cc3ccc4c(c3)OCO4)Cc3nnnn3C3CCCC3)c(=O)[nH]c12 | inactive |
| COc1cccc(CNc2nc(C(F)(F)F)nc3ccccc23)c1 | -8.03 (active) |
| CC(C)c1ccc2c(c1)c(SC(C)(C)C)c(CC(C)(C)C(=O)O)n2Cc1ccc(Cl)cc1 | inactive |
| CC(C)C(=O)Nc1cccc(NC(=S)NC(=O)C(c2ccccc2)c2ccccc2)c1 | -14.9 (active) |
| COc1ccc(Br)cc1CN(C)CC(=O)Nc1cc(Cl)cc(Cl)c1 | inactive |
| COc1ccc(S(=O)(=O)N2CCN(C(=O)N(C)C)C2C)cc1 (centres undefined) | inactive |
| CCOc1ccc(OCC(=O)Nc2c3c(nn2C(C)(C)C)CS(=O)(=O)C3)cc1 | inactive |
| COc1ccc(C2CC(c3cccs3)=Nc3ccccc3S2)cc1OC (centres undefined) | -8.55 (active) |
| Brc1ccc(-c2csc(N/N=C/c3ccc4c(c3)OCO4)n2)cc1 | inactive |
| O=C1c2ccccc2C(=O)C1c1ccccc1F | inactive |
| O=C(CN1CCCCCC1)Nc1ccc(S(=O)(=O)N2CCCCC2)cc1 | inactive |
| O=C(Nc1ccccc1)c1ccco1 | inactive |
| CC(Sc1nc(-c2ccccc2)cc(C(F)(F)F)n1)C(=O)Nc1ccc2c(c1)OCO2 (centres undefined) | inactive |
| Cc1ccccc1-c1nc(CS(=O)(=O)CC(=O)NC(C)c2ccccc2)c(C)o1 (centres undefined) | inactive |
| COc1ccc(-c2c(C(C)=O)c(C)nc3sc4c(=O)n(-c5ccc(C)cc5)nnc4c23)cc1 | inactive |
| O=C(Nc1ccc2c(c1)OCCO2)C(c1ccc(F)cc1)N1CCCCC1 (centres undefined) | inactive |
| CC(NCC(=O)Nc1cc(Cl)cc(Cl)c1)c1ccccc1 (centres undefined) | inactive |
| CCC1(C)Cc2c(sc3nc(SC)nc(N)c23)CO1 (centres undefined) | inactive |
| Cc1ccccc1C(=O)Nc1ccccc1NC(=O)c1ccccc1C | inactive |
| O=C(Nc1ccc(Br)cc1)c1cccc(NC(=O)C2C3CC4OC(=O)C2C4C3)c1 (centres undefined) | inactive |
| Cc1ccc(N2CC(C(=O)Nc3ccc(S(=O)(=O)N4CCCC4)cc3)CC2=O)cc1C (centres undefined) | inactive |

| SMILES | B-score |
| --- | --- |
| O=C(NCCCO)c1cc2c([nH]c3ccccc32)c(-c2ccc(F)cc2)n1 | inactive |
| O=C(COc1ccc([N+](=O)[O-])cc1Cl)Nn1cnnc1 | inactive |
| O=C(Nc1ccccc1)N1CCN(C(=O)Nc2ccccc2)CC1 | inactive |
| Cc1cccc(N(C)C(=O)CN2C(=O)COc3ccc(S(=O)(=O)N4CCCCCC4)cc32)c1 | -8.26 (active) |
| COc1cccc(-c2coc3cc4oc(=O)c(CC(=O)O)c(C)c4cc23)c1 | inactive |
| CCOc1ccc(/C=N/NC(=O)CSc2ccccn2)cc1O | inactive |
| COc1ccc(OC)c(-c2csc(-c3cccs3)n2)c1 | -11.7 (active) |
| Cc1onc(-c2ccccc2Cl)c1C(=O)N(Cc1ccc(N(C)C)cc1)C(C)C | inactive |
| COc1ccccc1N1CCN(c2ncnc3sc(C)c(-c4ccccc4)c23)CC1 | -16.5 (active) |
| CC(C)(C)NC(=O)Cn1c(SCC(=O)Nc2nccs2)nc2ccccc21 | inactive |
| C(=N\Nc1ccc2ccccc2n1)/c1ccc2c(c1)OCO2 | -6.68 (active) |
| CN(c1ccccc1)S(=O)(=O)c1cccc(NC(=O)Cc2c(F)cccc2Cl)c1 | -15.5 (active) |
| C=C(C)CSc1nc(N)c2c3c(sc2n1)CCC3 | inactive |
| COc1ccc(N2C(=O)c3ccccc3NC2c2ccc(OC)c(CN3CCOCC3)c2)cc1 (centres undefined) | inactive |
| COc1cc(/C=C/C(=O)O)cc(S(=O)(=O)Nc2ccccc2C(=O)NCCc2ccccc2)c1OC | inactive |
| Cc1ccc(CCN2CC(C(=O)NCCc3ccccc3)CC2=O)cc1 (centres undefined) | inactive |
| COC(=O)c1sccc1NC(=O)c1cc(OC)c(OC)c(OC)c1 | inactive |
| O=C(/C=C/Sc1ncn[nH]1)c1ccc(Cl)cc1 | inactive |
| Cc1ccc(S(=O)(=O)N2CCC(C(=O)NCCC3=CCCCC3)CC2)cc1C | inactive |
| COc1ccccc1NC(=O)CSc1nc2sc(C)c(C)c2c(=O)n1Cc1ccco1 | -9.54 (active) |
| COc1ccc(C(=O)N(Cc2ccc(N(C)C)cc2)C2CCS(=O)(=O)C2)cc1 (centres undefined) | inactive |
| COc1ccc(C)cc1NC(=O)NCCCCc1ccccc1 | inactive |
| Cc1onc(-c2ccc(Cl)cc2)c1-c1ccnn1S(=O)(=O)c1ccc(Cl)cc1 | -12.4 (active) |

| SMILES | B-score |
| --- | --- |
| CCCC1=Nc2cc(C(=O)NCc3ccco3)ccc2Sc2ccccc21 | -8.7 (active) |
| COc1ccccc1C1SCCN1C(=O)c1ccc([N+](=O)[O-])cc1 (centres undefined) | inactive |
| Cc1nc(N2CCN(c3ccccn3)CC2)c2c(C)c(C(=O)Nc3ccc(F)c(Cl)c3)sc2n1 | -10.3 (active) |
| N#Cc1c(NC(=O)CCCN2C(=O)c3ccccc3C2=O)oc(-c2ccccc2)c1-c1ccccc1 | inactive |
| O=C(Nc1ccc2c(c1)OCCO2)c1ccoc1 | inactive |
| CCCCn1c(N)c(N(CC(C)C)C(=O)c2ccc(Br)o2)c(=O)[nH]c1=O | inactive |
| CCCC1=Nc2cc(C(=O)NCCN3CCCC3)ccc2Sc2ccccc21 | inactive |
| CCCCCCCCC(=O)NCCOc1ccccc1 | inactive |
| O=C(CN1CCN(c2nc(-c3ccccc3)cs2)CC1)NCc1ccc2c(c1)OCO2 | inactive |
| CCn1c(SCC(=O)Nc2cc(C)c(Cl)cc2OC)nnc1-c1ccco1 | inactive |
| O=P(O)(CN1CCCCCC1)C1Cc2ccccc2C1 | inactive |
| CCC(C)C(=O)Nc1ccccc1N1CCN(c2ccc(F)cc2)CC1 (centres undefined) | inactive |
| O=c1cc(Cl)c2ccccc2n1-c1ccccc1 | inactive |
| O=C(Nn1cnnc1)c1cc(Cl)ccc1Cl | inactive |
| O=C(CSc1nnc(-c2cccnc2)n1Cc1ccco1)c1ccc(Cl)c(Cl)c1 | inactive |
| OCC[C@H]1C[C@H](O)[C@@H](O)[C@]2(CCCCO2)O1 | inactive |
| CCn1ccnc1CNC(=O)CC1C(=O)NCCN1Cc1ccc(F)cc1Cl (centres undefined) | inactive |
| Cc1cccc(N2CCN(C(c3ccccc3)c3nnnn3CC3CCCO3)CC2)c1C (centres undefined) | inactive |
| COc1ccccc1OCC(=O)O/N=C(\N)c1ccccn1 | inactive |
| COc1ccccc1C(=O)NN1C(=O)C2C3C=CC(O3)C2C1=O (centres undefined) | inactive |
| CSc1cccc(NC(=S)N(C(C)C)C(C)c2ccccn2)c1 (centres undefined) | -17.5 (active) |
| c1ccc(C2CNCc3c2ccc2ccccc32)cc1 (centres undefined) | inactive |
| CN(C)c1ccc(C(CNC(=O)c2ccc(F)cc2)c2c[nH]c3ccccc23)cc1 (centres undefined) | -13 (active) |

— PubChem BioAssay AID488922 (Johns Hopkins Ion Channel Center, 2010)
